Source: PubChem (National Center for Advancing Translational Sciences (NCATS))
Compounds with a hit are over-represented: about 1.1% of the library has one in this group of screens.
p53 reactivator = re-activators of mutant p53 | Potency, µM (doses to about 92.2 µM), without a hit: at the top dose activity change, positive = activation, usual class: activators | 320,000 tested, 0.063% active | H1299 p53-A138V BP100-luciferase reporter, luminescence, 24 h; further: potency means the concentration at half of the fitted maximal effect; % of control where 0% means no effect; nearly all actives have a fitted effect of over 45% in size
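H1299 (p53-null), stable ts p53-A138V + BP100-Luc; 1000 cells/well, Opti-MEM/10% FBS; cpd 4 pt, 1:5; 24 h, 37 deg C, 5% CO2; detection reagent 10 min RT; luminescence.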
LDHA block = blocks human lactate dehydrogenase A; purified LDHA, NADH/diaphorase-resazurin fluorescence; active compounds read low; P00338; AID 1347041; activity change, % (values are at about 110 or 230 µM); 480,000 tested, 0.15% active; in the data active means activity change below about -30%; inconclusive means mostly about -25% to -30%;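 further: plate controls were DMSO wells for no effect and wells without enzyme for full effect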
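Human LDH5 at 2 nM final in Tris HCl pH 7.4 with 0.06 mM NADH and 0.2 mM pyruvate, reacted 5 minutes at room temperature. Remaining NADH coupled via diaphorase/resazurin; resorufin fluorescence read at 0 and 20 minutes, normalized to enzyme-free and DMSO wells.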
PTHR1 agonist = agonists of human PTHR1 parathyroid hormone receptor; Q03431; Potency, µM (highest dose often 115 µM), for inactives: top-dose activation, actives largely listed as activators; 410,000 tested, 0.075% active; HEK293 GP2 PTHR1 cells, GloSensor cAMP luminescence, 1 h; further: potency means the concentration at half of the fitted maximal effect; nearly all actives have a fitted effect of over 55% in size
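HEK-293-derived GP2 cells expressing PTHR1 and a GloSensor cAMP reporter, 3,000/well, plated overnight, given luciferin plus IBMX (each 0.5 mM as added) for 1 h at 37 °C, then compound for 1 h at 37 °C. Luminescence was read after 15 min at room temperature.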
BRCA1 expr act = BRCA1 expression activation | Potency, µM (top dose mostly 46.1 µM), for inactives: at the top dose activation, actives largely listed as activators | 380,000 tested, 1.1% active | MCF7-BRCA1-FFLuc reporter, luminescence, 48 h; response scale: scaled: vehicle 0%, 10 µM genistein 100%; further: potency means the concentration at half of the fitted maximal effect; nearly all actives have a fitted effect of over 80% in size
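Luminescence from a BRCA1-driven firefly luciferase in MCF7 cells was read after 48 h compound exposure at 37 C. Data normalized against DMSO and a 10microM genistein activation control, then curve-fitted across the titration.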
RGS4 inhibitor = human RGS4 inhibition | P49798 | Transcreener GDP fluorescence polarization, RGS4-accelerated GTP hydrolysis | Potency, µM (doses to about 114 µM), without a hit: at the highest dose activity change, negative = inhibition, most hits filed as inhibitors | 390,000 tested, 0.039% active; further: potency means the concentration at half of the fitted maximal effect; on the % scale 0 is the no-effect control and ±100 the full control effect; nearly all actives have a fitted effect of over 75% in size
Target sequence (P49798 whole entry, looked up): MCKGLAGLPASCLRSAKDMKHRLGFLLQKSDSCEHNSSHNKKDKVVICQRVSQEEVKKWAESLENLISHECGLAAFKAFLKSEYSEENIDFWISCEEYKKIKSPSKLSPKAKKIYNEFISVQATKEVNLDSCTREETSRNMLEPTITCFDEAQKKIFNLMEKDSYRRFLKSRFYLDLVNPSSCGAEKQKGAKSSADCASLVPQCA
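MLSMR compounds (23 nl, pin-transferred) preincubated 10 min at room temperature with a 500nM (2x) first reagent, then RGS4 at 900nM (2x) plus Transcreener GDP mix added; fluorescence polarization (620/688 nm) read before and after 90 min at 30 °C.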
* marks the source's active call; other numbers are inactive results; ! = not active in a repeat; [ ] = dose if it differs, or a comment. Unless noted, the call rests on the fitted dose curve; in most records, active means well fitted curve in the direction sought with a large enough effect; inconclusive means small, poorly fitted or top-dose-only effect, or another doubt; inactive means no such curve, though single readings can be large; an effect the other way counts as inactive or inconclusive.

For COc1ccc(CNC(=O)C=C(C)C)cc1 the results were LDHA block 1.
CC(=O)Nc1ccccc1C was read as p53 reactivator -3%, LDHA block -12, PTHR1 agonist -8%, BRCA1 expr act 7% and RGS4 inhibitor 28%.
`COc1ccc(Cc2nc3ccc(C(=O)N4CCCC4)cc3o2)cc1OC` gave p53 reactivator 15%, LDHA block -3, PTHR1 agonist -22%, BRCA1 expr act -14% and RGS4 inhibitor -1%.
For Cc1ccc2c(COC(=O)c3n[nH]c4ccccc34)cc(=O)oc2c1 the results were p53 reactivator inconclusive, LDHA block -10, PTHR1 agonist -20%, BRCA1 expr act 3.2µM* and RGS4 inhibitor -17%.
Screening N#C/C(=N\Nc1ccc(Br)cc1)C(=N)N1CCOCC1 returned p53 reactivator 16%, LDHA block 4, PTHR1 agonist -25%, BRCA1 expr act 10µM* and RGS4 inhibitor 4%.
`Cc1ccc2c(c1)sc1nc(=O)n(-c3cccc(Cl)c3)c(=O)n12` gave p53 reactivator inconclusive, LDHA block -5, PTHR1 agonist -3%, BRCA1 expr act 1.4µM* and RGS4 inhibitor 4%.
`COCCn1c(C)cc(C(=O)CN2C(=O)NC3(CCCCCC3)C2=O)c1C` gave p53 reactivator inconclusive, LDHA block -7, PTHR1 agonist -16%, BRCA1 expr act 5.6µM* and RGS4 inhibitor -45%.
COc1cccc(/C=C/C(=O)c2ccc(-c3ccccc3)cc2)c1 was read as LDHA block 5.
For Cc1n[nH]c(=S)n(/N=C/c2cccs2)c1=O the results were p53 reactivator -1%, LDHA block -31*, PTHR1 agonist inconclusive, BRCA1 expr act 64% and RGS4 inhibitor -23%.
For CCC1CCCCN1C(=O)CSc1nnc(-c2cccs2)o1 (configuration not stated) the results were p53 reactivator inconclusive, LDHA block 0, PTHR1 agonist -15%, BRCA1 expr act 8.9µM* and RGS4 inhibitor -30%.
COc1ccc(C(=O)NCCSC2CCCCC2)cc1 was read as p53 reactivator 23%, LDHA block -2, PTHR1 agonist -2%, BRCA1 expr act 1.8µM* and RGS4 inhibitor 25%.
Screening O=C(NNC(=S)Nc1ccccc1)c1ccc(NC(=O)C2CC2)cc1 returned LDHA block 8.
Screening Cn1c(CC(=O)Nc2ccccc2)nnc1SCC(=O)c1ccc(C#N)cc1 returned LDHA block 4.
Cc1ccc(Nc2cc(-n3cccn3)ncn2)c(C)c1 was read as p53 reactivator inconclusive, LDHA block 2, PTHR1 agonist -18%, BRCA1 expr act 3.2µM* and RGS4 inhibitor -10%.
`CCOC(=O)C1CCCN(C(=O)CSCc2ccccc2)C1` (configuration not stated) gave p53 reactivator 16%, LDHA block -3, PTHR1 agonist -34%, BRCA1 expr act 17% and RGS4 inhibitor -31%.
`COc1ccc(C(O)c2cc3c(cc2NC(=O)c2ccc(Cl)cc2)OCCO3)cc1` (configuration not stated) gave LDHA block -2.
`N#Cc1c(-c2cccs2)nc(SCc2ccc(Cl)cc2)[nH]c1=O` gave p53 reactivator 1%, LDHA block inconclusive, PTHR1 agonist -35%, BRCA1 expr act -8% and RGS4 inhibitor inconclusive.
For CCOC(=O)c1sc(N/N=C/c2cccc(C)c2)nc1C the results were p53 reactivator inconclusive, LDHA block -3, PTHR1 agonist inactive, BRCA1 expr act 2.8µM* and RGS4 inhibitor 6%.
CC(=O)Nc1ccc(NC(=O)c2ccc3nc[nH]c3c2)cc1 was read as LDHA block 15.
`COc1ccc(-c2nnc(-c3ccc(C)cc3)o2)cc1` gave p53 reactivator inconclusive, LDHA block -6, PTHR1 agonist -7%, BRCA1 expr act 2.8µM* and RGS4 inhibitor -23%[56.9 µM].
`O=C(O)/C=C/C(=O)Nc1ccc(Cl)c(C(=O)O)c1` gave p53 reactivator -1%, LDHA block 8, PTHR1 agonist inactive, BRCA1 expr act 8% and RGS4 inhibitor 1%.
Screening O=C(CSc1cccc[n+]1[O-])Nc1cc([N+](=O)[O-])ccc1Cl returned p53 reactivator -2%, LDHA block 1, PTHR1 agonist inactive, BRCA1 expr act -3% and RGS4 inhibitor -11%.
`c1ccc2oc(NC3=NCN(C4CCCCC4)CN3)nc2c1` gave p53 reactivator 17%, LDHA block -2, PTHR1 agonist inactive, BRCA1 expr act 2.8µM* and RGS4 inhibitor 7%.
Screening Cc1cc(C)c(NC(=O)CSc2ncnc3ccccc23)c(Cl)c1 returned LDHA block -4.
Screening COc1cccc(-c2cc(C(=O)NCc3ccco3)no2)c1 returned p53 reactivator inconclusive, LDHA block 0, PTHR1 agonist inactive, BRCA1 expr act 7.9µM* and RGS4 inhibitor -6%.
Oc1ccc(/C=N/NC(=S)N/N=C/c2ccc(O)cc2)cc1 was read as p53 reactivator 2%, LDHA block -4, PTHR1 agonist 1%, BRCA1 expr act 8.9µM* and RGS4 inhibitor -1%[11.4 µM].
NNc1ccc(Cl)c(C(=O)O)c1 was read as p53 reactivator inconclusive, LDHA block 0, PTHR1 agonist -27%, BRCA1 expr act 11µM* and RGS4 inhibitor -10%[11.4 µM].
For O=C(CCc1nnc2ccc(NCc3ccc4c(c3)OCO4)nn12)N1CCc2ccccc2C1 the results were LDHA block 3.
For O=C1NC(=S)N/C1=C/c1cccc2ccccc12 the results were p53 reactivator 12%, LDHA block 0, PTHR1 agonist inactive, BRCA1 expr act 13µM* and RGS4 inhibitor -21%.
Cc1cccc(Cc2nnc(CCC(=O)N(C)CCc3ccccc3)o2)c1 was read as p53 reactivator -42%, LDHA block -2, PTHR1 agonist -76%, BRCA1 expr act 3.5µM* and RGS4 inhibitor -28%.
Screening O=C(O)CSCC(=O)c1c[nH]c2ccccc12 returned LDHA block -1.
`CCCNc1nc(-c2ccc3[nH]c(=O)oc3c2)cs1` gave LDHA block 0.
Screening CC1(C)CC(=O)C(Sc2ccccc2[N+](=O)[O-])=C(O)C1 returned p53 reactivator 4%, LDHA block -78*, PTHR1 agonist -21%, BRCA1 expr act 3% and RGS4 inhibitor -42%.
Nc1ccc2c(c1)C(=O)N(c1ccc3ccccc3c1)C2=O was read as LDHA block -3, BRCA1 expr act 11µM* and RGS4 inhibitor 13%.
For CNC(=S)NCCSCc1ccccc1F the results were LDHA block 1.
COc1cc(CN(C(=S)NCC(=O)NCc2ccc(Cl)cc2)C2CCCC2)cc(OC)c1OC was read as LDHA block 14.
